The whole screen tested about 310,000 compounds, of which about 3,600 (1.2%) were called active. This is one part of a sample in which actives are shown more often than they occur.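 Rule for the calls: active = ratio plate-corrected score three or more library SD toward inhibition, starting fluorescence score within five deviations; inactive = the rest.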
biological target: Anoctamin-1 (Mus musculus) (UniProt Q8BHY3); assay: TMEM16A chloride channel inhibitors, primary screen, cell-based, HTS (AID 588511); conditions: HEK293 TMEM16A/YFP iodide influx fluorescence, ionomycin; at 10 µM;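 for normalized B-score (activity score, 25-100; higher = stronger inhibition): score derived from kinetic fluorescence span divided by baseline fluorescence per well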
Sequence (Q8BHY3 whole entry, looked up): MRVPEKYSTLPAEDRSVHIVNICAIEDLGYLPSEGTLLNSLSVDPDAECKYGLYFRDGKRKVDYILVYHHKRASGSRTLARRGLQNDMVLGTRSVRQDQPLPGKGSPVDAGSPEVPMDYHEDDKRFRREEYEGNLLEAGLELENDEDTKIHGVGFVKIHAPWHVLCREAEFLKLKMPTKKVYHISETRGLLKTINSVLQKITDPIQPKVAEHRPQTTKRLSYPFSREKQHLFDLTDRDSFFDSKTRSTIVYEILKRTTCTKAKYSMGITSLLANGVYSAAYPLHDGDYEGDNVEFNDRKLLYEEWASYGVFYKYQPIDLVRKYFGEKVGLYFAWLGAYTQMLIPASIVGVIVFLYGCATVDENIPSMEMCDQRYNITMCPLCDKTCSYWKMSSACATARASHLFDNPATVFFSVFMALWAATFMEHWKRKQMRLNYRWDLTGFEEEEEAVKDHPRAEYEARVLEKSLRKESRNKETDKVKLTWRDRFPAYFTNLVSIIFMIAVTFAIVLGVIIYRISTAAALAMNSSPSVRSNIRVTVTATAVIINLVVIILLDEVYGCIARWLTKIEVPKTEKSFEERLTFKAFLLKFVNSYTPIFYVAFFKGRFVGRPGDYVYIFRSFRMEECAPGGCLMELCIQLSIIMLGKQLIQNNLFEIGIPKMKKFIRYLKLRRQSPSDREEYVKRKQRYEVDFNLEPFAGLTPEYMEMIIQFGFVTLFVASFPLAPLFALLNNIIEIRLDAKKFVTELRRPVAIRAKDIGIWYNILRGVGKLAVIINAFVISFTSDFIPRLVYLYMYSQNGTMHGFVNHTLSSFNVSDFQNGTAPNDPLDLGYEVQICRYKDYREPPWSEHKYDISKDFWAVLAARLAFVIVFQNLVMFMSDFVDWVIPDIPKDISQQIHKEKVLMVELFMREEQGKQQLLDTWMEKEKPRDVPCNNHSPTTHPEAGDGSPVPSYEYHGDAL

Row | SMILES | normalized B-score (activity score, 25-100; higher = stronger inhibition)
1 | Cc1ccc(-n2ncc3c(=O)[nH]cnc32)c(C)c1 | inactive
2 | Nc1nnc(SCC(=O)OCc2ccc(Cl)c(Cl)c2)s1 | inactive
3 | COC(=O)c1ccccc1NC(=S)NC(=O)c1ccccc1F | inactive
4 | Cc1noc(C)c1-c1nc(CSc2ccc(Cl)cc2)no1 | inactive
5 | COc1cccc(CNCCc2c[nH]c3ccccc23)c1OCc1ccccc1F | 100 (active)
6 | O=C(C1CC1)N1CCN=C1SCc1ccc(Cl)cc1 | inactive
7 | COc1ccc(Cc2nnc(SCC(=O)c3cccc([N+](=O)[O-])c3)n2C)cc1 | inactive
8 | CCc1ccc(-c2nc(SCC(=O)NC3CCCC3)n[nH]2)cc1 | 25 (active)
9 | CC(C(=O)NC1CCS(=O)(=O)C1)N1C(=O)/C(=C/c2ccc(Cl)cc2)SC1=S (stereo not drawn) | inactive
10 | CS(=O)(=O)N(CC(=O)N1CCN(c2ccc(F)cc2)CC1)C1CCCCC1 | inactive
11 | COc1ccc(OC)c(S(=O)(=O)N2CCCC(C(=O)N3CCC(C(N)=O)CC3)C2)c1 (stereo not drawn) | inactive
12 | Cc1cc2c(cc1C)N(Cc1ccccc1)C1=NCCCN12 | inactive
13 | Cc1cc(C(F)F)n2nc(C(=O)Nc3ccc(S(=O)(=O)NC45CC6CC(CC(C6)C4)C5)cc3)nc2n1 | inactive
14 | Cc1cnc(NC(=O)c2ccccn2)s1 | inactive
15 | O=C(Nc1cccc(S(=O)(=O)N2CCCCC2)c1)c1ccc2c(c1)OCO2 | inactive
16 | O=C(CSc1nnc(-c2cccnc2)n1Cc1ccco1)c1ccc(Cl)c(Cl)c1 | inactive
17 | CC1CCN(C(=O)c2cccc(S(=O)(=O)N3CCCc4ccccc43)c2)CC1 | inactive

Row | SMILES | normalized B-score (activity score, 25-100; higher = stronger inhibition)
18 | COc1cccc(C(=O)NNS(=O)(=O)c2ccc(F)cc2)c1 | inactive
19 | OCCn1c(-c2ccccc2)csc1=Nc1ccccc1 | 25 (active)
20 | O=C(NCCc1ccc(Cl)cc1Cl)c1cc([N+](=O)[O-])c[nH]c1=O | 100 (active)
21 | CCOc1ccc2nc(NC(=O)c3cc([N+](=O)[O-])ccc3N3CCOCC3)sc2c1 | inactive
22 | COc1cccc(OC)c1C(=O)Nc1sc2c(c1C(N)=O)CCCC2 | inactive
23 | O=C(Nc1ccc(C(=O)NCc2ccccc2Cl)cc1)C1=CSCCO1 | inactive
24 | Cc1cc(C)cc(N(CC(=O)NC2CCCC2)C(=O)CCC(=O)Nc2cc(C)on2)c1 | inactive
25 | COc1ccc(OCCCn2cccc2/C=C2/C(=N)N3OC(C)=CC3=NC2=O)cc1 | 25 (active)
26 | CC(=O)NCCC(=O)Nc1nc(-c2ccc3c(c2)OCCO3)cs1 | inactive
27 | Cc1ccc(S(=O)(=O)N2[C@@H](c3ccccc3F)C(C(=O)O)=CC[C@H]2c2ccc(Cl)cc2)cc1 | inactive
28 | O=C(Nc1ccc(-c2ccc3nncn3n2)cc1)C1CCCCC1 | inactive
29 | CCOC(=O)c1cc(NC(=O)c2cccnc2)ccn1 | inactive
30 | Cc1ccccc1CSc1nnc(CCCCCNC(=O)OC(C)(C)C)o1 | 100 (active)
31 | CCCc1cc(C(=O)N2CCCC(CO)(CCCc3ccccc3)C2)n(C)n1 (stereo not drawn) | inactive
32 | CC1(C)CC(=O)C=C(N2CCCC2)C1 | inactive
33 | O=C(c1cc(COc2ccc(F)c(F)c2)on1)N1CCOCC1 | inactive

From PubChem BioAssay AID588511 (Johns Hopkins Ion Channel Center, 2011)
